Only some compounds are listed: those with a hit (about 2.2% of all), similar ones and a draw of the others.
CRFBP-R2 agonist: agonists of human CRF-binding protein/CRF-R2 receptor complex | 350,000 tested, 0.46% active | AID 588473 | HEK293 CRF-R2/CRF-BP, calcium dye fluorescence (FLIPR); percent of saturating CRF peptide response | activation, % at 13.2 µM;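 active means activation of at least 50%, plus an integration ratio under a set limit after plate pattern correction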;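 further: plate controls were neutral control wells without compound for no effect and CRF at EC100 for full effect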
RTF Ca sens act: cardiac RTF calcium sensitization; P19429+P45379; IANBD-labeled TnC RTF fluorescence at EC20 calcium; 0% EC20 calcium, 100% full calcium; activation, % at 7.2 µM; 340,000 tested, 0.24% active; AID 493008;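 active means activation above the mean over all tested compounds plus 3 SD, cut at about 30% in these data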;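 further: rise in fluorescence read as greater calcium sensitivity of cardiac thin filaments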
CRFR2-BP antag: CRF-BP/CRF-R2 complex antagonism | inhibition, % at 11.8 µM | 350,000 tested, 0.59% active | AID 588475 | HEK293 CRF-R2/CRF-BP, CRF-induced calcium fluorescence;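 active means inhibition of the ligand-induced calcium signal above about 50% at the single tested concentration, limit read from the data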
RTF Ca sens inh: cardiac RTF calcium desensitization | AID 493244 | 340,000 tested, 0.12% active | IANBD-labeled cardiac RTF, Ca2+ fluorescence | inhibition, % at 7.15 µM | P19429+P45379;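 active means inhibition above the mean inhibition of all tested compounds plus 3 SD, cut at about 17% in these data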;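 further: assay run at fixed EC70 calcium of 1.6 mM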
Myeloid diff MLP: compounds promoting myeloid differentiation. ER-HoxA9 myeloid progenitors, lysozyme-GFP differentiation, flow cytometry. calls only at 10 µM. 360,000 tested, 1% active. AID 624256;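 active means normalized GFP-positive differentiation at or above the plate's own cutoff, the solvent-only control mean plus 3 SD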;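 further: cells exposed to compound for four days before flow analysis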
Myeloid diff CP1: myeloid differentiation induction | shares compounds with Myeloid diff MLP | ER-HoxA9 myeloid progenitors, GFP/Mac1 double-positive flow | calls only | 2,300 tested, 2% active | AID 651706;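 active means share of green or green-and-red cells above 9 and 9% in run 1 or 4 and 3% in run 2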
GFP autofluor: compound fluorescence in myeloid differentiation counter-screen. shares compounds with Myeloid diff MLP. ER-HoxA9 myeloid progenitors, no estrogen, GFP autofluorescence flow cytometry; vehicle wells 0%, positive control 100%. fluorescence response, % (concentration not given with the values). 2,300 tested, 7.4% active;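 active means over 5% cells positive for green fluorescent reporter, or over 2% positive for both it and APC stain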;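 further: range taken on the double positive population between DMSO and positive control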
Active calls of the source: *; i = inactive; ? = inconclusive; · = no result given; + = active, no number.

SMILES	CRFBP-R2 agonist	RTF Ca sens act	CRFR2-BP antag	RTF Ca sens inh	Myeloid diff MLP	Myeloid diff CP1	GFP autofluor
CCn1c(SCC(N)=O)nc2cc(S(=O)(=O)N3CCOCC3)ccc21	2	6	6	-7	i	·	·
CN1c2cccc3cccc(c23)N(C)C1c1cccs1	1	-5	-15	1	i	·	·
CC(=O)c1ccc(OCC(O)Cn2nnc3ccccc32)cc1 (stereo not drawn)	2	0	4	8	i	·	·
Cc1cc(N2CCCCC2)nc(N)n1	235*	3	-47	0	+	i	0
Cc1ccc(NC(=O)/C=N/OCC(=O)NCc2ccccc2Cl)cc1	-1	1	1	-4	i	·	·
CCOc1cccc(CN2CCN(c3cccc(C(F)(F)F)c3)CC2)c1O	7	-3	-7	4	i	·	·
Fc1cccc(Cl)c1C1Nc2cccc3cccc(c23)N1	-1	2	6	-13	i	·	·
O=c1[nH]c2ccccc2c2nc3ccccn3c12	2	2	-2	0	i	·	·
O=c1oc2ccccc2c(Nc2ccccc2O)c1[N+](=O)[O-]	2	7	-17	-6	+	i	0
CC(O)c1nc2ccccc2n1CCOc1ccccc1 (stereo not drawn)	-1	-2	-12	-6	i	·	·
COc1ccccc1CNc1nc(NCc2ccc3occc3c2)c2sccc2n1	·	·	·	·	i	·	·
COc1ccc(-c2cccc(-c3cc(=O)oc4cc(OC)cc(OC)c34)c2)cc1	2	1	-5	-16	?	·	·
Cn1c(=O)c2cc(NC(=S)NC3CC3)ccc2n1C/C=C/c1ccccc1	·	·	·	·	+	i	0
CCCCc1ccc(S(=O)(=O)NC(=O)C2(C)CCN2C(=O)Cc2ccccc2)cc1 (stereo not drawn)	·	·	·	·	i	·	·
Cc1ccc(S(=O)(=O)O/N=C2\CCCc3ccccc32)cc1	0	10	9	4	i	·	·
CCCCCCCCC1=NCCc2c1[nH]c1ccccc21	0	1	-15	-9	i	i	0
COc1cccc(NC(=O)CSc2nnc(-c3ccco3)c(-c3ccco3)n2)c1	-1	-4	1	7	+	i	0
Cc1ccc(C(=O)Nc2ccc(C(=O)N/N=C/c3ccc(C)o3)cc2)cc1	0	-6	6	3	+	i	1
Nc1ccn([C@@H]2O[C@H](C(=O)N(CCC3=CCCCC3)CC3CC3)[C@@H](O)[C@H]2O)c(=O)n1	·	·	·	·	i	·	·
N#Cc1nc(-c2ccc(F)cc2)oc1N1CCC(C(N)=O)CC1	-1	-5	13	-10	i	·	·
CC(=O)Nc1ccc(C2=CC(=O)C[C@H](c3ccc(Cl)cc3)C2)cc1	-2	-5	0	3	i	+	0
CCCN1CNC(=S)N(Cc2ccccc2)C1	-2	3	10	-5	i	·	·
CC(OC(=O)/C=C/c1ccc2ccccc2n1)C(=O)Nc1ccc(S(N)(=O)=O)cc1 (stereo not drawn)	0	-6	-7	-9	i	i	0
COc1ccc(C2SCCN2S(=O)(=O)c2ccc(NC(C)=O)cc2)cc1 (stereo not drawn)	0	8	13	-5	+	i	0
COc1ccc(CCn2c(=O)[nH]c3cc(C(=O)N4CCN(c5ccccn5)CC4)ccc3c2=O)cc1OC	0	1	-4	-1	i	·	·
SMILES	CRFBP-R2 agonist	RTF Ca sens act	CRFR2-BP antag	RTF Ca sens inh	Myeloid diff MLP	Myeloid diff CP1	GFP autofluor
N=C1C(c2nc3ccccc3s2)=C(O)CN1Cc1ccco1	-3	9	-6	-30	+	i	0
CN(C)c1ccc(S(=O)(=O)NCC(=O)N2CCN(c3ccccc3)CC2)cc1[N+](=O)[O-]	-2	-14	6	-4	+	i	0
COc1ccccc1N1C(=O)C2C(C(=O)c3ccccc3)=NN(c3ccccc3OC)C2C1=O (stereo not drawn)	26	11	-18	-2	i	·	·
CC(C)NC(=O)Nc1ccc2c(c1)C(=O)N([C@H](C)CO)C[C@H](C)[C@@H](CN(C)C(=O)NC(C)C)O2	0	2	8	-2	i	·	·
Cc1cc(NC(=O)CSc2c[nH]c3ccccc23)no1	0	0	-4	-11	i	·	·
c1coc(CNC2C3CC4CC(C3)CC2C4)c1 (stereo not drawn)	2	6	-6	-3	i	i	0
CC(=O)Nc1ccc(-c2ccnc3c2CC(C(=O)Nc2cccc(N(C)C)c2)O3)cc1 (stereo not drawn)	·	·	·	·	+	i	0
COc1ccc(C(=O)CSc2ncnc3nc[nH]c23)cc1	1	-2	-3	-15	+	i	0
Cc1nc(NC(=O)c2ccc(Br)s2)sc1C(=O)N(C)C	-1	-3	1	5	i	i	0
COc1ccc([C@H]2[C@@H]3C=CCC[C@@]3(C)C(=O)N2Cc2ccccc2)cc1Cl	-1	8	5	-8	i	i	1
Cc1ccc(S(=O)(=O)N(CC(=O)Nc2ccccc2C(=O)O)c2ccccc2C)cc1	0	3	19	-3	i	·	·
CC(=O)NC1CC2CCCC(C1)N2S(=O)(=O)c1cccc(F)c1 (stereo not drawn)	-1	11	18	-15	+	i	0
COc1ccc(NC(=O)c2cccc(S(=O)(=O)N3CCN(c4ccccc4)CC3)c2)c(OC)c1	0	3	5	-5	i	·	·
CCOc1ccc(S(=O)(=O)Nc2cccc(C(=O)NCCCN3CCCC3=O)c2)cc1	0	-4	3	4	i	i	0
C=CCNC(=S)Nc1ccc(N(C)C)cc1	1	0	17	-9	i	·	·
O=C1C(=O)N(c2ccccn2)C(c2cccc([N+](=O)[O-])c2)/C1=C(/O)c1ccc(Br)cc1 (stereo not drawn)	-1	-2	18	-5	i	·	·
CCc1ccc(CN2CCC(n3nccc3NC(=O)c3cccc(F)c3)CC2)cc1	0	2	-31	-2	+	i	0
O=S1(=O)N[C@H](Cc2ccccc2)COc2cc(N3CCC[C@@H]3CO)ccc21	·	·	·	·	i	·	·
CC1CC(C)CN(C(=O)c2cccc(N3C(=O)c4ccccc4C3=O)c2)C1 (stereo not drawn)	-4	-1	11	-1	i	·	·
CC1=CC(C)(C)N(C(=O)CCl)c2cc(C)ccc21	0	-2	-16	6	i	i	0
CCOc1ccc(/C=C/C(=O)N(C)CC(=O)Nc2cccc(F)c2)cc1OCC	1	8	22	-3	i	·	·

Screening results deposited in PubChem BioAssay by several laboratories.
